Shown are actives, neighbours in structure and some others; about 18% of the full set was active somewhere.
TDP1 cell CPT – qHTS for Inhibitors of human tyrosyl-DNA phosphodiesterase 1 (TDP1): qHTS in cells in presence of CPT. Potency, µM (doses to about 46.2 µM), without a hit: at the top dose activity change, negative = growth inhibition, hits mostly inhibitors. 420,000 tested, 12% active. AID 686979, 2013. chicken DT40 Tdp1-/-;hTDP1 cells + 20 nM CPT, ATP luminescence, 48 h; note: potency is the fitted concentration of half-maximal effect; % is set by controls: 0 for no effect and ±100 for the full control effect; nearly all actives have a fitted effect of over 55% in size
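Cell growth measured by CellTiter-Glo luminescence after a minimum 48 h, 37 C compound exposure with 20 nM CPT in Tdp1-knockout DT40 cells stably expressing hTDP1, seeded 400/well; qHTS titration format.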
TDP1 inh – qHTS Assay for Inhibitors of Tyrosyl-DNA Phosphodiesterase (TDP1) | 350,000 tested, 0.28% active | Potency, µM (titrated, usually from 130 µM), for the others: at the top dose activity change, negative = inhibition, hits mostly inhibitors | Tyrosyl-DNA phosphodiesterase 1 (Homo sapiens), Q9NUW8 | recombinant TDP1, AlphaScreen DNA substrate cleavage | AID 485290, 2010; note: potency is the fitted concentration of half-maximal effect; % is set by controls: 0 for no effect and ±100 for the full control effect; nearly all actives have a fitted effect of over 40% in size
Target sequence (Q9NUW8 whole entry, looked up): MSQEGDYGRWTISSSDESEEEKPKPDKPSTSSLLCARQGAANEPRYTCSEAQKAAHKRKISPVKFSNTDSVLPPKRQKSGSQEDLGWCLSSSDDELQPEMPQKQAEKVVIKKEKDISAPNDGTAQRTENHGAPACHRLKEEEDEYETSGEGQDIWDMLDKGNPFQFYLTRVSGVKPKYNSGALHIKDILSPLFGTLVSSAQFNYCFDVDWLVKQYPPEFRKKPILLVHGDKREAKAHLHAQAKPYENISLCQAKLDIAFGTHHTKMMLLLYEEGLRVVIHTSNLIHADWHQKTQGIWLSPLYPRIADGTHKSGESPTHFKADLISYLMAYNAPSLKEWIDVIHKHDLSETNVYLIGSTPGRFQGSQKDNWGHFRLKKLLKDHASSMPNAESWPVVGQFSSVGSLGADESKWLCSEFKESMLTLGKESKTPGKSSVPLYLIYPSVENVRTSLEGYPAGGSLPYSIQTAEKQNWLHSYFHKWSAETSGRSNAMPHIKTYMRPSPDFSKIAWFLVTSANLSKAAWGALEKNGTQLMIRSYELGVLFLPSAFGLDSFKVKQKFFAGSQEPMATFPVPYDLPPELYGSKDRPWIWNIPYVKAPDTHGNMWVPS
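Steps: enzyme plus compound, 15 min RT; add biotin/phosphotyrosine-FITC oligonucleotide (15 nM final), react 5 min; add donor/acceptor beads (10 ug/ml final), 10 min; read AlphaScreen. Tdp1 at 1 nM final.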
DT40 TDP1 no CPT – qHTS for Inhibitors of human tyrosyl-DNA phosphodiesterase 1 (TDP1): qHTS in cells in absence of CPT; 420,000 tested, 15% active; Potency, µM (titrated, usually from 46.2 µM), without a hit: at the highest dose activity change, negative = growth inhibition, actives largely listed as inhibitors; DT40 Tdp1-/- hTDP1 cells, no CPT, ATP luminescence, 48 h; note: potency is the fitted concentration of half-maximal effect; % is set by controls: 0 for no effect and ±100 for the full control effect; nearly all actives have a fitted effect of over 55% in size
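No-CPT arm: Tdp1-/-;hTDP1 DT40 cells (400/well) plus compounds, incubated ≥48 hr at 37 °C. Readout CellTiter-Glo luminescence.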
IL-1B inflam inh – qHTS for Inhibitors of Inflammasome Signaling: IL-1-beta AlphaLISA Primary Screen. 360,000 tested, 4.7% active. THP-1 LPS/ATP IL-1B secretion, AlphaLISA, 16 h; active compounds read low. activity change, % at 57.5 µM; in the data active = activity change below about -50%; inconclusive = mostly about -30% to -49%; note: % is set by controls: 0 for no effect and ±100 for the full control effect
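THP-1 cells pretreated 1 hr with compounds (up to 57.5 uM final), then stimulated with LPS (250 ng/mL final) plus ATP (1.25 mM final); secreted IL-1B measured by AlphaLISA after 16 hr, decreased signal indicating inhibition.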
TGFb inhibitor – qHTS for Inhibitors of TGF-b. Potency, µM (highest dose often 46.1 µM), for inactives: at the top dose activity, negative = inhibition, actives largely listed as inhibitors. 410,000 tested, 1.2% active. AID 588855, 2011. HepG2 CAGA-GFP TGF-b/SMAD3 reporter, GFP fluorescence, 18 h; TGF-beta stimulated, 500 pg/mL final; note: potency is the fitted concentration of half-maximal effect; % is set by controls: 0 for no effect and ±100 for the full control effect; nearly all actives have a fitted effect of over 65% in size
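Per well, imaged GFP fluorescence of HEPG2 CAGA-GFP cells gives the signal; cells get compound, then TGF-beta (500 pg/mL final), 18 h at 37 degrees C; %Activity versus -TGF-beta and +DMSO controls.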
HepG2 tox – qHTS for Inhibitors of TGF-b: Cytotox Counterscreen | HepG2 CAGA-GFP viability, ATP luminescence, 18 h | Potency, µM (top dose mostly 46.1 µM), for inactives: top-dose activity change, negative = cytotoxicity, hits mostly cytotoxic | 410,000 tested, 0.76% active | AID 588856, 2011; note: potency is the fitted concentration of half-maximal effect
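CellTiter-Glo luminescence gave cytotoxicity after 18 hours at 37 degrees C. The cells were HepG2 CAGA-GFP in 1% FBS DMEM, stimulated with 500 pg/mL TGF-beta after compound addition. %Activity was normalised to no-cell wells (complete cell-killing) and DMSO (no toxicity), and curves were fitted and classified.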
* marks the source's active call; other numbers are inactive results; ? = inconclusive; nt = not tested or not shown; [ ] = remark or other dose. Unless noted, calls come from the whole dose curve; as a rule, active = well fitted curve in the direction sought with a large enough effect; inconclusive = small, poorly fitted or top-dose-only effect, or another doubt; inactive = no such curve, though single readings can be large; an effect the other way counts as inactive or inconclusive.

SMILES | TDP1 cell CPT | TDP1 inh | DT40 TDP1 no CPT | IL-1B inflam inh | TGFb inhibitor | HepG2 tox
CCc1cccc2c(C(=O)CN3C(=O)NC4(CCCCC4)C3=O)c[nH]c12 | 5.8µM* | 0% | 5.8µM* | -2 | 97% | 24%
Nc1cc2c(cc1Br)-c1c(C(=O)O)cccc1C2O (configuration not stated) | -17% | nt | -22% | 24 | -7% | 6%
CN(C)CCCNCC(=O)c1c(-c2ccccc2)n(C)c2ccccc12 | 29µM* | nt | 18µM* | -20 | 0% | -4%
CCOc1ccc2c(c1)c1nnc(SCC(=O)NC3CC3)nc1n2C | -21% | -19% | ? | 6 | 9% | 8%
C#CCOCCOCCOCCNc1nc(N2CCN(C(=O)CCCCCCCCCCNC(=O)[C@H](CO)n3cc(CCCSC)nn3)CC2)nc(N2CCN(C(=O)CCCCCCCCCCNC(=O)[C@H](CCCCN)n3cc(CCO)nn3)CC2)n1 | ? | 9% | ? | -61* | -16% | -25%
Cc1ccc([C@H]2C[C@@H](O)[C@H](n3cc(-c4ccc(F)cc4)nn3)CN2C(=O)C2CCCCC2)cc1 | ? | nt | 23µM* | -20 | 13µM* | -32%
CCn1ncc(CN2CCCC(C(=O)Nc3cccc(-c4cc5ccccc5[nH]4)c3)C2)c1C (configuration not stated) | 21µM* | 9% | ? | -94* | ? | -30%
Cc1ccc(S(=O)(=O)c2nc(-c3ccccc3Cl)oc2N2CCCCCC2)cc1 | 23µM* | nt | 18µM* | nt | -8% | -7%
O=C(CCN1C(=O)[C@@H]2Cc3ccccc3CN2C1=O)N[C@H](Cc1ccccc1)C(=O)O | 10% | nt | -1% | -10 | -1% | -6%
COCCN(C(=O)CCc1nnc(Cc2c[nH]c3ccccc23)o1)C(C)C | 0% | nt | -25% | 8 | 31% | 41%
CN=C1c2c(-c3ccccc3)c3cc(OC)ccc3n2CCN1C | 23µM* | -3% | 18µM* | ? | -8% | -30%
CCCOc1ccc(C(=O)Nc2ccc3oc(-c4ccc(N(C)C)cc4)nc3c2)cc1 | -6% | -6%[12.3 µM] | -22% | nt | -4% | -59%
CC(C)(C)c1ccc(C(=O)NC2=NC(c3cccc(F)c3)CC(=O)N2)cc1 (configuration not stated) | ? | 5% | ? | nt | 3% | -2%
CNC(=O)c1cc(C)c(-c2ccccc2)s1 | ? | 0% | 21µM* | 10 | -1% | 1%
CC(C)Cc1ccc(C(C)/C=C2/CCC(CN3CCCCC3)C2=O)cc1 (configuration not stated) | 2.9µM* | nt | 2.9µM* | -106* | 16µM* | -72%
Cc1ccc2nc(-c3ccccc3)c(NC(=O)c3ccco3)n2c1 | -8% | 7% | -3% | -20 | 3% | 0%
COc1ccc(CN(C)C(=O)C2CSC3(C)CCC(=O)N23)cc1OC (configuration not stated) | -5% | 0% | -9% | -6 | 7% | 26%
CC(C)[C@H](NC(=O)c1ccccc1F)C(=O)OCC(=O)NC1CC1 | 1% | 1% | -2% | 16 | -4% | -2%
CCN1C(=O)C(Cc2nc3ccccc3c(=O)n2-c2ccccc2)c2cc(Br)ccc21 (configuration not stated) | 5.8µM* | 0% | 5.8µM* | nt | ? | 1%
COc1cc(C(=O)NNC(=S)NC(=O)c2ccc(F)cc2)cc(OC)c1OC | 29µM* | 3% | ? | 84 | 0% | -22%
COc1ccccc1-c1cccc([C@@H]2C[C@H]3[C@H](CON3C)CN2Cc2ccccc2)c1 | ? | nt | 21µM* | -2 | ? | -21%
O=[N+]([O-])c1ccccc1S(=O)(=O)Nc1ccc(S(=O)(=O)Nc2nccs2)cc1 | ? | nt | 16µM* | -16 | ? | -3%
N#Cc1ccc(CN2CCN(CC(=O)NCCc3ccc(Cl)cc3Cl)CC2)cc1 | 21µM* | nt | 21µM* | ? | ? | -27%
CC1CCN(S(=O)(=O)c2ccc(S(=O)(=O)N3CCCC3)cc2)CC1 | 0% | nt | -1% | 19 | -3% | -2%
CCCCCCCN(c1ccccc1)C1C[C@H]2CCCC(=O)N3CC[C@@H](C1)[C@@H]23 (some centres not stated) | ? | nt | ? | nt | 14µM* | -61%
SMILES | TDP1 cell CPT | TDP1 inh | DT40 TDP1 no CPT | IL-1B inflam inh | TGFb inhibitor | HepG2 tox
CCCCN([C@H](CO)C(C)C)S(=O)(=O)c1ccccc1Br | ? | 1%[56.1 µM] | 21µM* | 0 | ? | -19%
CC(C)n1c(O)c(N=NC(=O)CNC(=O)CCc2ccccc2)c2ccccc21 | 5% | nt | ? | -1 | -16% | 9%
Nc1ccn(C2OC(COP(=O)(O)O)C(O)C2O)c(=O)n1 (configuration not stated) | 0.65µM* | nt | 1.2µM* | 27 | -14% | 4%
Fc1ccccc1CNCCC(Cc1ccccc1)c1ccc2c(c1)OCO2 (configuration not stated) | ? | 5% | ? | -98* | ? | -57%
Cc1cccc(-c2cc3c(nn2)-c2ccccc2C3=O)c1 | ? | 7% | ? | -20 | -3% | -32%
O=C(O)c1ccc(NC(=O)C2CC=CCC2C(=O)O)cc1 (configuration not stated) | 4% | nt | 4% | 15 | 8% | 0%
S=C(NCCCc1cnc[nH]1)NCCCN(Cc1ccc(Cl)cc1)c1ccc(-c2ccccc2)cn1 | ? | nt | -19% | nt | ? | -82%
COc1ccc(S(=O)(=O)N(CC(=O)NCCSCc2ccccc2)c2ccc(C)cc2)cc1 | ? | nt | ? | nt | 5% | -24%
Cc1c(S(=O)(=O)N2CCCCC2)c(=O)n(C)c(=O)n1C | 17% | nt | 9% | 9 | 0% | -3%
Nc1ccc2nc(-c3ccccc3)c(-c3ccccc3)nc2c1 | ? | -3% | 21µM* | 31 | 7% | -11%
CN(CCOc1ccc(Cl)cc1)C(=O)c1cc(-c2ccco2)nc2ccccc12 | ? | nt | ? | -81* | ? | -18%

Bioassay records (PubChem)
